The results in this text go back to PubChem BioAssay.

Assay [1] can be described thus: P. berghei load reduction in hepatocytes – cell-based, HepG2, luciferase luminescence, HepG2 viability, primary screen (AID 624349; in the data active = parasite load remaining mostly below about 12%, no sharp cut-off; inactive = mostly above about 10%;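 also: 100% = mean of DMSO negative control wells on the same plate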). To be noted: P. berghei liver stage in HepG2, luciferase luminescence, concentration not given here; parasite load remaining: stronger effect = lower value; viability: measured here: HepG2 viability without parasites.
Assay [2] in a line: Wnt pathway potentiators raising nuclear beta-catenin – imaging, WNT3A-conditioned medium, mouse C2C12, NPC library, primary screen (AID 1117326; in the data active = nuclear beta-catenin stimulation mostly above about 4.2%, no sharp cut-off; inactive = mostly below about 10%). To be noted: stronger effect = higher value.
The nature of assay [3]: stimulators of insulin release from INS-1E, primary screen, cell-based, 5 mM glucose, NPC library (AID 1117329;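 active = compound raises insulin release from rat beta cells at 5 mM glucose, no numeric limit stated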). To be noted: rat INS-1E insulin secretion, at 10 µM, stronger effect = higher value.
Assay [4] can be described thus: growth inhibition of GSK3B-pretreated HCT116 cells – cell-based, CellTiter-Glo, 0.2 to 20 µM (AID 1117336;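 active = compounds lowering colon cancer cell viability after pretreatment blocking the GSK3B kinase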). The following applies: HCT116 viability after GSK3B inhibitor, at 20 µM, stronger effect = higher value.
Assay [5] is described as follows: inhibition of endothelial tube formation, primary screen, imaging, VEGF stimulated, CD31 staining, tube area, NPC library (AID 1117340;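 active = compound that reduces growth-factor-driven endothelial tube area in a mixed cell culture, no cutoff stated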). The following applies: VEGF-stimulated ADSC/ECFC co-culture, at 10 µM, stronger effect = higher value.
Assay [6] can be described thus: GLP1 release stimulators, primary, NCI-H716, NPC library (AID 1117341;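 active = compound raises GLP1 secretion from the human gut endocrine cells, with no numeric limit stated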). The following applies: NCI-H716 cells, at 10 µM, stronger effect = higher value.
The nature of assay [7]: HCT116 colon cancer cell growth inhibition, primary screen, CellTiter-Glo luminescence, NPC library (AID 1117342;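 active = compounds that lower survival of HCT116 colon cancer cells in the luminescence readout, no numeric limit stated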). The following applies: at 20 µM (top of the series). In general terms: Cellular ATP, detected with luciferase, serves as a proxy for viable cell number.
The nature of assay [8]: reduced SW480 viability measured with CellTiter-Glo, NPC library, primary (AID 1117343;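 active = compounds that lower viability of the colon cancer cells in the luminescence readout, with no numeric limit stated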). The following applies: CellTiter-Glo luminescence; at 20 µM (top of the series).
A short description of assay [9]: NPC library primary testing for decreased DLD-1 cell viability via CellTiter-Glo (AID 1117346;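 active = compounds that lower survival of DLD-1 colon cancer cells in the luminescence readout, no cutoff given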). To be noted: DLD-1 viability, CellTiter-Glo luminescence; at 20 µM (top of the series).
Assay [10] in a line: viability loss with induced miR-34 in A549 – imaging, A549 dox-inducible miR-34, nuclei and caspase counts, primary screen (AID 1347080). To be noted: A549 miR-34 inducible, Hoechst nuclei count, 48 h.
A short description of assay [11]: MELAS cybrid and Rieske KO viability enhancers – cell-based, MELAS cybrids, Rieske KO mouse fibroblasts, CellTiter-Glo, primary screen (AID 1508586;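 active = mean z-score across replicates of 1.96 or higher in either the MELAS or the Rieske mutant cell line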;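 also: z relative to plate mean and SD of compound and empty wells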). The following applies: low glucose.
Assay [12] in a line: galactose survival enhancers in mitochondrial complex I cybrids – cell-based, galactose medium, ATP luminescence, primary screen (AID 1645843;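 active = z-score of at least 1.8 in each of two replicates, scored against plate mean and spread of sample wells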;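 also: positive z means more ATP and so rescue of galactose-driven cybrid death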). To be noted: complex I mutant cybrid cells, 72 h, stronger effect = higher value.
A short description of assay [13]: EMT-state selective cytotoxicity in co-culture – imaging, PC-3E GFP, TEM4-18 mCherry, primary screen (AID 1345086;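 active = compounds killing one labelled cell type while sparing the other, by normalised counts and ratio limits, not self-fluorescent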;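 as to all read-outs here: cells exposed to compound for 72 h before imaging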;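 as to red/green cell ratio (normalised): normalised mesenchymal count divided by normalised epithelial count so high means epithelial killing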). To be noted: PC-3E GFP / TEM4-18 mCherry co-culture, imaging cell counts, at 1 µM; for red/green cell ratio (normalised): actives lie on both sides.
The target of assay [14] is NAD(+) hydrolase SARM1 (Homo sapiens) (UniProt Q6SZW1). Put plainly: blocking NAD cleavage by SARM1 SAM-TIR – cell lysate, NAD-Glo luminescence (AID 1508614;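 active = compound whose remaining NAD level is above about 45 nM, limit read from the data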;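 also: higher remaining NAD means stronger inhibition of SARM1 NADase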). To be noted: SAM-TIR HEK293T lysate NADase, at 1 µM, stronger effect = higher value.
NAD(+) hydrolase SARM1 (Homo sapiens), sequence (Q6SZW1 whole entry, looked up): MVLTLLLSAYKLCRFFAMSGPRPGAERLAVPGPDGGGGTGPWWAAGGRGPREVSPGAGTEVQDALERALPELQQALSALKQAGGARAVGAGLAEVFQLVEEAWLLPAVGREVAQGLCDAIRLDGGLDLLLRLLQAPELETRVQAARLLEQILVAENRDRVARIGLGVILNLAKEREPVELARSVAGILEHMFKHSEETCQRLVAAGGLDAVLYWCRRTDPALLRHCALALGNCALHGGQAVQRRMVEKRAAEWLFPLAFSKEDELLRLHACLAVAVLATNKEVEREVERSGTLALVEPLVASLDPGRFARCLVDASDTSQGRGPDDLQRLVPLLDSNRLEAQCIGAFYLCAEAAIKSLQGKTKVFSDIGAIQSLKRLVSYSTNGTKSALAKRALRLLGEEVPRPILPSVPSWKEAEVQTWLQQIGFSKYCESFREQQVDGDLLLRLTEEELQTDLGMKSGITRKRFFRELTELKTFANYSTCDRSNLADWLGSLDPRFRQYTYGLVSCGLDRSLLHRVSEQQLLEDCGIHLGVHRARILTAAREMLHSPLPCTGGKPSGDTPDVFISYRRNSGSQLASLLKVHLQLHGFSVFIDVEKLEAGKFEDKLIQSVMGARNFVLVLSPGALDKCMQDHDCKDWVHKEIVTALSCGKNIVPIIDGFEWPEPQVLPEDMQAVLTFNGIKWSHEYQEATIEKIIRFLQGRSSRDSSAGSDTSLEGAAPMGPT
A short description of assay [15]: compounds altering viability of human ES cells (AID 493140; call rule not given here;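 also: cells exposed to compounds for four days before counting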). To be noted: human embryonic stem cell survival screen; stronger effect = higher value.
In assay [16] the test system is Hepatitis C virus NS3 helicase. Put plainly: blockers of NS3h binding to ssDNA – biochemical, fluorescence polarization, LOPAC1280 library, primary screen (AID 687035; in the data active = inhibition above about 37%). To be noted: Purified HCV NS3 helicase, Cy5-dT15 ssDNA binding fluorescence polarization; stronger effect = higher value; concentration not given here. (In general: Fluorescence polarisation rises when a labelled molecule tumbles more slowly, as on binding a larger partner.)

The nature of assay [17]: compounds altering Cy5-DNA-NS3h complex signal – biochemical, LOPAC1280, artefact control for HCV NS3 helicase inhibitor project (AID 687037; call rule not given here). To be noted: Cy5-DNA-NS3h complex fluorescence interference counterscreen.
The test system of assay [18] is Aerobactin synthetase IucA (Klebsiella pneumoniae, hypervirulent). Put plainly: biochemical IucA inhibition screen of LOPAC library by absorbance (AID 1346212; call rule not given here;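 also: 100% = no compound wells and 0% = no enzyme wells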). To be noted: IucA enzyme assay, absorbance (OD) readout; stronger effect = lower value;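 tested at 8 µM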.
The mark [19] stands for this setting: measured here: relative caspase fold change +Dox/-Dox.
Setting [20] is: measured here: total cells with miR-34 induction, stronger effect = lower value.
The mark [21] stands for this setting: measured here: total cells without miR-34 induction.
The mark [22] stands for this setting: MELAS cybrid survival, CellTiter-Glo 48 h, stronger effect = higher value.
[23] abbreviates: Rieske KO mouse fibroblast survival, CellTiter-Glo 72 h.
Setting [24] is: measured here: epithelial PC-3E GFP cell survival.
Where [25] appears, read: measured here: mesenchymal TEM4-18 mCherry cell survival.

Values joined by “and” are separate entries in the source; they are usually repeats but may differ in a detail not shown here. Identical values can stand only once. Active and inactive are the calls of the source.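 The calls were made as follows, unless noted: active = compounds whose cell count with miR-34 switched on is under 0.7 times the count with it off; inactive = the rest.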

The term viability denotes a read-out of living cells in per cent, often relative to untreated cells. For the molecule `CCCC[N+]1(C)[C@@H]2CC(OC(=O)[C@H](CO)c3ccccc3)C[C@H]1[C@@H]1O[C@@H]12` (some centres undefined), the parasite load remaining in [1] was 35.4% (inactive). Also, the viability in [1] stood at 61.5%. The nuclear beta-catenin stimulation in [2] (at 10 µM) was 1.5% (inactive); in [2] (stimulation, at 2 µM), -0.2%. Further, the insulin secretion stimulation in assay [3] is 0.85% (inactive). In [4], the viability decrease was 11.7% (inactive). Further, the tube area decrease in assay [5] is -20.3% (inactive). Besides, the GLP1 secretion stimulation in [6] was 0.9% (inactive). Further, the inhibition of viability in [7] is 3.4% (inactive). For the same molecule, the results for the viability decrease (inhibition) in [8] and in assay [9] were -15.4% (inactive) and -1.4% (inactive), respectively. Besides, the fold change was 0.89 (inactive) in assay [10] (stronger effect = lower value) and 0.894 in [10] (setting [19]). For the same molecule, the cell count in [10] (setting [20]) was 9520; in [10] (setting [21]), 10700. Moreover, the z-score in assay [11] (setting [22]) is -0.818 (inactive) and -0.303 (inactive); in [11] (setting [23]), -0.588 and -0.226; in assay [12], 0.285 (inactive).

Regarding `O=c1n(Cl)c(=O)n(Cl)c(=O)n1Cl`, the nuclear beta-catenin stimulation in assay [2] (at 10 µM) is -0.9% (inactive); in assay [2] (stimulation, at 2 µM), -0.3%. In addition, the insulin secretion stimulation in [3] is 1.5% (inactive). The viability decrease in [4] was -15.4% (inactive). Moreover, in assay [5], the tube area decrease is 16.7% (inactive). Further, the GLP1 secretion stimulation in [6] was 0.8% (inactive). In assay [7], the inhibition of viability was 13.9% (inactive). Besides, the values for the viability decrease (inhibition) in assay [8] and in assay [9] were 11.6% (inactive) and -0.1% (inactive), respectively. For the same molecule, in assay [13], the red/green cell ratio (normalised) is 0.94 (inactive). Also, the normalised cell number in assay [13] (setting [24]) turned out to be 1.07; in assay [13] (setting [25]), 1. Besides, the values for the fold change in assay [10] (stronger effect = lower value) and in assay [10] (setting [19]) were 0.97 (inactive) and 1.18, respectively. For the same molecule, the cell count in [10] (setting [20]) was 8670; in [10] (setting [21]), 8940. Further, in assay [14], the remaining NAD is 10 nM (inactive).

In general, inhibition refers to the drop in the measured response relative to a control, in per cent. The term remaining activity denotes the signal under treatment as a percentage of the control signal. Consider `CCCCc1ccc(C(=O)O)nc1`, for which the survival in assay [15] was 6.17 (inactive). For the same molecule, the parasite load remaining in assay [1] was 113% (inactive) and 80.1% (inactive). Moreover, the viability in [1] was 102% and 74.9%. In [16], the inhibition was -3% (inactive). In addition, in [17], the fluorescence ratio (interference) is 1.1 (inactive). The nuclear beta-catenin stimulation in [2] (at 10 µM) is 0.7% (inactive); in [2] (stimulation, at 2 µM) it was 2.6%. Besides, the insulin secretion stimulation in assay [3] is 0.5% (inactive). The viability decrease in assay [4] is 9.1% (inactive). The tube area decrease in assay [5] was -19.3% (inactive). In assay [6], the GLP1 secretion stimulation was -1.2% (inactive). In addition, the inhibition of viability in assay [7] was 25.9% (inactive). Further, the results for the viability decrease (inhibition) in assay [8] and in assay [9] were 82.1% (active) and 3.1% (inactive), respectively. The remaining activity in assay [18] is 102% (inactive). The fold change is 0.891 (inactive) and 0.841 (inactive) in assay [10] (stronger effect = lower value); 1.39 and 1.24 in assay [10] (setting [19]). Moreover, the cell count is 9790 and 8980 in assay [10] (setting [20]); 11000 and 10700 in assay [10] (setting [21]). Further, in [12], the z-score was 0.395 (inactive).

As for `Nc1nc(N)nc(NC2CC2)n1`, the nuclear beta-catenin stimulation in [2] (at 10 µM) was 0.9% (inactive); in assay [2] (stimulation, at 2 µM), 2.8%. The insulin secretion stimulation in [3] is -1.3% (inactive). Also, the viability decrease in assay [4] was -16.8% (inactive). For the same molecule, in assay [5], the tube area decrease was 5.4% (inactive). Further, the GLP1 secretion stimulation in assay [6] is 2.4% (inactive). For the same molecule, the inhibition of viability in assay [7] was 2.07% (inactive). The viability decrease (inhibition) is -5.7% (inactive) in assay [8] and -8.2% (inactive) in assay [9]. In assay [13], the red/green cell ratio (normalised) was 0.97 (inactive). In addition, the normalised cell number worked out at 1 in assay [13] (setting [24]) and 0.96 in [13] (setting [25]). Moreover, the fold change in assay [10] (stronger effect = lower value) is 0.94 (inactive) and 0.918 (inactive); in assay [10] (setting [19]), 0.828 and 0.774. Besides, the cell count in [10] (setting [20]) was 8490 and 8320; in [10] (setting [21]) it was 9030 and 9070. Besides, the results for the z-score in [11] (setting [22]) and in [11] (setting [23]) were -0.201 (inactive) and -0.194, respectively. For the same molecule, in assay [14], the remaining NAD is 10 nM (inactive).
